Measurements reported in the supplement of paper PMC11417369.
Over roughly 25,000 sequences, “ln(normalized median fluorescence intensity)” has its median near 6.7; the highest 2% begin near 10. Many of the other results were omitted from the sample, so the highest values are more common in it than they were.

Tested on: PfHDP1 homeodomain (GST-tagged)
Assay: gcPBM binding intensity (ln(normalized median fluorescence intensity)); higher = stronger DNA binding
How it was run: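 Binding intensity is defined as the maximum Masliner-normalised natural-log median intensity across replicate spots for either probe orientation. It was measured on an Agilent 4 × 180k array of primer-extended double-stranded 36-bp intergenic genomic probes and negative controls, to which GST-tagged P. falciparum DNA-binding domains made in E. coli were applied for 1 h in 1× PBS with 1% milk, 0.2 mg/ml BSA, 0.5% salmon testes DNA and 0.03% Triton X-100. Detection was by Alexa488 anti-GST antibody and scanning at 488 nm.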

| Sequence | gcPBM binding intensity (ln) |
| --- | --- |
| AATACAAACCAAAAAGTAAATACATCAACATGATCA [CACACA_negctrl_site140] | 6.26 |
| GTAATTTTTTTCTATACACACATATATATAATATAT [CACACA_site2655] | 7.08 |
| TAATATATATAAACATGTACAAATCAAAAACAAAAG [XGTACX_site4076] | 7.52 |
| ATGTGTATATATTATTGTACATATATATATATATAT [XGTACX_site4627] | 9.24 |
| TATTTTAGTAAAGGTGGTACTTTTAAGTTCATGTAT [XGTACX_site1854] | 6.23 |
| AAAATTAACGAGTGCACACATATTTAGATAAAATAC [CACACA_site2936] | 11.3 |
| TACACATAATATAATGCATGTGTGATGTATGTTTAA [TGCATGCA_site697] | 6.56 |
| AAACAATTATTATATTGTACATATATTACATTATTA [XGTACX_site1089] | 6.23 |
| ATGAAACAGTAACATTGTACTTTTACAAAAAAATAA [XGTACX_site806] | 6.25 |
| CCTATTTATATATACACACACATATATAAATAAATA [CACACA_site2991] | 6.95 |
| AAATAAATAATTTAATGTACATATATAATATATATA [XGTACX_site1831] | 6.81 |
| ATATTATCCCTATTTGCACACAAGAGTAATTTTTTA [CACACA_site3908] | 10.4 |
| TATATATATATATATGTGCACATTTTATTAAAATGT | 10.2 |
| TAGAAATATATTTATTGTACATTGTATATATTATAT [XGTACX_site7584] | 6.26 |
| ATATATTAAAAACGATGTACCCTGAACTAAAAAAAA [XGTACX_site4986] | 6.52 |
| ATATATATTAATTTTGTGCACAAATGGAAATGTTTG [GTGCAC_site9971] | 10.9 |
| ATATATGAAAATATATGTACACAACATATAAAATAG [XGTACX_site5132] | 6.63 |
| AAAAGAAAAAAAAAAAAAAAAAAAATTAAAATATAA [CACACA_negctrl_site17] | 5.65 |
| GGAGGTTGTTATAAAAGTACAAAAAGTTGCAATTTT [XGTACX_site7351] | 10.7 |
| TATATATATATATATGTGCACTGAAAGAATTATACA [GTGCAC_site9586] | 9.76 |
| TTTTTTTTTAAAGAAAATAAAAATATGTACTTGACA [CACACA_negctrl_site1113] | 6.05 |
| GTAATTTTTTTCTATACACACATATCTATAATATAT [CACACA_site7284] | 6.94 |
| ATATATATTAAAAATAGTACATATAATAAAAATCAT [XGTACX_site4265] | 6.57 |
| AAAAAAAAGAAAGAAAGTACAAATTATAAAATGAAC [XGTACX_site860] | 6.62 |
| ATAATATATGTATGTATGCACTTTTATTATTTTTTT | 7.24 |
